“And” between values parts separate entries of the source, which are not always exact repeats. Equal values may be shown once. Inconclusive results are not listed. Entries that show only a call come without a potency. Values without a mark were called inactive. The source made the active and inactive calls. Unless noted, the call rests on the fitted dose curve; in most records, active means well fitted curve in the direction sought with a large enough effect; inconclusive means small, poorly fitted or top-dose-only effect, or another doubt; inactive means no such curve, though single readings can be large; an effect the other way counts as inactive or inconclusive.
Legend:
[1] = Primary qHTS for inhibitors of La Crosse Virus (LACV) - induced cell death in SH-SY5Y cells (AID 1508616);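 further: top concentration of the series differs between compounds; higher means more rescue of cells from virus-induced death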
Outline: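 Cytopathicity rescue screen: compounds pinned onto SH-SY5Y cells, which are then infected with LACV (MOI 0.01) and held 6 days at 37C. Percent activity is scaled between infected DMSO control and uninfected DMSO control.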

[2] = biological target: Calcium and integrin-binding protein 1 (Homo sapiens) (UniProt Q99828); assay: Primary qHTS for Identification of Calcium Integrin Binding Protein 1 (CIB1) Competitor (AID 1508620);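 further: GST tagged CIB1 binding a fluorescein labelled alphaIIb integrin peptide tracer; top concentration of the series differs between compounds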
Calcium and integrin-binding protein 1 (Homo sapiens), sequence (Q99828 whole entry, looked up): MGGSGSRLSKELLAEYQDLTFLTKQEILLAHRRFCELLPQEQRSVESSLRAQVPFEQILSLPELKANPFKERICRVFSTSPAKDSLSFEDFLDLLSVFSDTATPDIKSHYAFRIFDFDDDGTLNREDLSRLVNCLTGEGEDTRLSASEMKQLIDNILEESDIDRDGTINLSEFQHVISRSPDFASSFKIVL
Outline: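 Fluorescence polarization competition: GST-tagged CIB1 (1 uM final) preincubated with compound 15 min at room temperature, then FITC-labelled alphaIIb peptide (100 nM final) added. After 15 min at room temperature, polarization read at Ex 480/Em 540.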

[3] = biological target: Cytochrome P450 2D6 (Homo sapiens) (UniProt P10635); assay: Cytochrome P450 family 2 subfamily D member 6 (CYP2D6) small molecule antagonists: luciferase biochemical (cell-free) qHTS assay (AID 1645840; active means well fitted curve in the direction sought with a large enough effect in the repeat runs; an effect the other way counts as inactive or inconclusive; further: nearly all actives have a fitted effect of over 55% in size; further: potency means the concentration at half of the fitted maximal effect)
Cytochrome P450 2D6 (Homo sapiens), sequence (P10635 whole entry, looked up): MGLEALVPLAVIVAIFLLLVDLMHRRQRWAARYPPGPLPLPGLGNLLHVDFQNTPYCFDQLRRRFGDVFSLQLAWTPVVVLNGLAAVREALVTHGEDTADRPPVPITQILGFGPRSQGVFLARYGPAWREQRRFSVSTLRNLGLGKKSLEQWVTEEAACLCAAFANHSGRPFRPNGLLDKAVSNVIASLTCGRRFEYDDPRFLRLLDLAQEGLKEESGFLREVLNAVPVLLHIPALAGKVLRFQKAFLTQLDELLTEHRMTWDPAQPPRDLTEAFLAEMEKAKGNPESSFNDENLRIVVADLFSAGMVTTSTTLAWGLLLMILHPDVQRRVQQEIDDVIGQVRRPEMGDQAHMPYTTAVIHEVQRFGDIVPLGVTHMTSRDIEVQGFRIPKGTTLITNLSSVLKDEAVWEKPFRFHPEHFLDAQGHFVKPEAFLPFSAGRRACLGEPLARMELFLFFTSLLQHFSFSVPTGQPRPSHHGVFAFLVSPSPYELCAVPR
Outline: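 P450-Glo CYP2D6 system: proluciferin substrate converted by enzyme to luciferin, read by luminescence proportional to activity. Enzyme-substrate mix with compound 10 min at room temperature, then NADPH regeneration 1 h before detection reagent.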

[4] = biological target: Cytochrome P450 2C9 (Homo sapiens) (UniProt P11712); assay: Cytochrome P450 family 2 subfamily C member 9 (CYP2C9) small molecule antagonists: luciferase biochemical (cell-free) qHTS assay (AID 1645842; active means well fitted curve in the direction sought with a large enough effect in the repeat runs; an effect the other way counts as inactive or inconclusive; further: nearly all actives have a fitted effect of over 55% in size; further: potency means the concentration at half of the fitted maximal effect)
Cytochrome P450 2C9 (Homo sapiens), sequence (P11712 whole entry, looked up): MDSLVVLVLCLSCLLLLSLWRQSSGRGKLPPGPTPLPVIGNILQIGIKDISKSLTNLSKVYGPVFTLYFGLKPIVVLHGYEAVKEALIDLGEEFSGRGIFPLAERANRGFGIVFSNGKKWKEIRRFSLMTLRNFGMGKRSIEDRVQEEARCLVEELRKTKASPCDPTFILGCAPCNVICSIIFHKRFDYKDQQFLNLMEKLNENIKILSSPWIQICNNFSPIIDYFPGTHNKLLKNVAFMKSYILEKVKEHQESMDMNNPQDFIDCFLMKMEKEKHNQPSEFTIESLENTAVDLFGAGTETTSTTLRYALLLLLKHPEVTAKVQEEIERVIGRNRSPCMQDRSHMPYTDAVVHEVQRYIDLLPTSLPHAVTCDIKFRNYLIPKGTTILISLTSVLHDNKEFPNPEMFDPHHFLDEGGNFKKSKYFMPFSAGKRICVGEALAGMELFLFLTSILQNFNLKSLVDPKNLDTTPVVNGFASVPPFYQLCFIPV
Outline: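 P450-Glo CYP2C9 system: proluciferin substrate with enzyme in mix containing 0.4% BSA, 10 min at room temperature, then NADPH regeneration solution added and incubated 1 h at 37C. Detection reagent stopped reaction; luminescence read after 20 min as RLU.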

[5] = Primary qHTS for inhibitors of nuclear receptor binding SET domain protein 2 (NSD2) in an isogenic RCH-ACV NSD2 p.E1099K mutant (9B) (AID 1645876); further: nearly all actives have a fitted effect of over 70% in size; further: potency means the concentration at half of the fitted maximal effect
[6] = Primary qHTS for inhibitors of nuclear receptor binding SET domain protein 2 (NSD2) in an RCH-ACV wild type WT cells (2C) (AID 1645877); further: nearly all actives have a fitted effect of over 70% in size; further: potency means the concentration at half of the fitted maximal effect
[7] = Primary qHTS for small molecule stabilizers of the endoplasmic reticulum resident proteome: Secreted ER Calcium Modulated Protein (SERCaMP) assay (AID 1508630)
Outline: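 The SH-SY5Y reporter protocol was run at 3 concentrations up to 38.3 uM (primary) or 11 concentrations (follow-up): 16 h compound, 100 nM thapsigargin for 4 h, then extracellular luciferase luminescence.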

[8] = A High-Content qHTS Against Drug Library for the Identification of Small Molecules that Inhibit DYT1 Early Onset Primary Dystonia-Associated Cell Pathology (AID 1645839; calls by dose curve; further: series mostly up to about 46 µM)
Outline: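 Cells were seeded and left for 24 h, then dosed with compound alongside tetracycline induction of mutant EGFP-TorsinA. They were incubated for 48 h, fixed in 4% paraformaldehyde, permeabilized and imaged for mislocalization (%pathology) and cell count.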

[9] = biological target: Cytochrome P450 3A4 (Homo sapiens) (UniProt P08684); assay: Cytochrome P450 family 3 subfamily A member 4 (CYP3A4) small molecule antagonists: luciferase qHTS assay (AID 1645841; active means well fitted curve in the direction sought with a large enough effect in the repeat runs; an effect the other way counts as inactive or inconclusive; further: nearly all actives have a fitted effect of over 45% in size)
Cytochrome P450 3A4 (Homo sapiens), sequence (P08684 whole entry, looked up): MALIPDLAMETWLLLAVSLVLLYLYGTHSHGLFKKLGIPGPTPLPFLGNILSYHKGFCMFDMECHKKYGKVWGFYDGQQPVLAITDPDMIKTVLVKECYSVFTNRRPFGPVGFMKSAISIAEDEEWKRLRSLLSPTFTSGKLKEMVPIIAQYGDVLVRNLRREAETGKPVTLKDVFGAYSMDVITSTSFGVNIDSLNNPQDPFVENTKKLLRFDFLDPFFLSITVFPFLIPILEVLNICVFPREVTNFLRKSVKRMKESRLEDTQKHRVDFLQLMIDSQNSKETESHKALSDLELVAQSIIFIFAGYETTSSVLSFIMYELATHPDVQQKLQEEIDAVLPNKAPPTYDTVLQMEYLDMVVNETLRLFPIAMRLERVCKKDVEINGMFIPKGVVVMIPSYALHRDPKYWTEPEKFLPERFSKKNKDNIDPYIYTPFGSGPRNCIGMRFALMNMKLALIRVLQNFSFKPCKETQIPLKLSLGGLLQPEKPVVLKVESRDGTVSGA
Outline: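 P450-Glo CYP3A4 enzyme with proluciferin substrate preincubated 10 min with compound at room temperature, then NADPH regeneration 1 h. Luciferin detection reagent added for 20 min; luminescence recorded. Ketoconazole positive control.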

Structure (SMILES) | outcome [1] | Potency [2] | Potency [3] | Potency [4] | Potency [5] | Potency [6] | Potency [7] | Potency [8] | Potency [9]
C/C(=C(/OCCOc1ccc(Cl)cc1)c1ccc(Cl)cc1Cl)n1ccnc1 | inactive | inactive | 0.871 µM (active) | 0.55 µM (active) |  |  |  |  | 
CCN(CC)CCOc1ccc(/C(=C(\Cl)c2ccccc2)c2ccccc2)cc1 | inactive | inactive | 1.38 µM (active) |  | 15 µM (active) and 8.33 µM (active) | 11.9 µM (active) and 5.25 µM (active) |  |  | 
CO/N=C(/C(=O)N[C@@H]1C(=O)N2C(C(=O)O)=C(Cn3nnc(C)n3)CS[C@H]12)c1csc(N)n1 | inactive |  | inactive | inactive |  |  | inactive | inactive | 
O=C1Nc2ccccc2C1(c1ccc(O)cc1)c1ccc(O)cc1 | inactive | inactive | 19.5 µM (active) | 4.36 µM (active) | 21.1 µM (active) | 16.8 µM (active) |  |  | 
Cc1cc(=O)oc2cc(O[C@@H]3SC[C@@H](O)[C@H](O)[C@H]3O)ccc12 | inactive | inactive | inactive | inactive | inactive | inactive |  |  | 
COc1cc(C=O)ccc1O | inactive | inactive | inactive | inactive | inactive | inactive |  |  | 
c1ccc(C(O[C@H]2CCCN(CCc3ccc4c(c3)OCO4)C2)c2ccccc2)cc1 |  | inactive | 0.0123 µM (active) | 24.5 µM (active) |  |  | inactive |  | 
Nc1ccc([N+](=O)[O-])c(C(F)(F)F)c1 |  | inactive | inactive |  | inactive | inactive | inactive | inactive | 
O=C(COCCOCCOCC(=O)Nc1c(I)cc(I)c(C(=O)O)c1I)Nc1c(I)cc(I)c(C(=O)O)c1I | inactive |  |  | inactive | inactive | inactive |  | inactive | 
CCc1cc2cc(OC)c(OC)cc2c(Cc2ccccc2)n1 |  | inactive |  | 15.5 µM (active) | 23.7 µM (active) |  | inactive | inactive | 
CO[C@]1(NC(=O)CSC(F)F)C(=O)N2C(C(=O)O)=C(CSc3nnnn3CCO)CO[C@H]21 |  | inactive | inactive | inactive |  |  | inactive | inactive | 
CO[C@@]1(NC(=O)CSC[C@@H](N)C(=O)O)C(=O)N2C(C(=O)O)=C(CSc3nnnn3C)CS[C@@H]21 |  | inactive | inactive |  | inactive | inactive | inactive |  | inactive
CC(C)NCCCC1(C(N)=O)c2ccccc2-c2ccccc21 | inactive |  | 3.89 µM (active) |  | inactive | inactive |  | inactive | 
O=C(c1cc(O)c(O)c(O)c1)c1ccc(O)c(O)c1O | inactive |  |  | inactive | 2.37 µM (active) | 13.3 µM (active) |  | inactive | 
COc1c(C)c2c(c(O)c1C/C=C(\C)CCC(=O)OCCN1CCOCC1)C(=O)OC2 |  | inactive | 13.8 µM (active) |  | 473 nM (active) and 525 nM (active) | 0.376 µM (active) | inactive | inactive | 

Source: PubChem BioAssay (NCATS)
